Compound activity (PubChem BioAssay)
The list is not random: actives were taken first. Their share in the collection is about 3.1%.
TSHR antag: human thyrotropin receptor antagonism; AID 504810; activity change, negative = inhibition, % at 11.5 µM; 330,000 tested, 0.2% active; P16473; TSHR-expressing cells, TSH-stimulated cAMP HTRF, 2 h; hits give low values;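 active = activity change below a set negative limit, meaning inhibition stronger than a set level, cut at about -70% in these data; inconclusive = activity change between two set negative limits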; also: % is scaled to controls: 0 for no effect and ±100 for the full control effect
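Antagonism was scored as loss of TSH-driven cAMP in TSHR cells, stimulated with 4nM TSH (EC80) for 2 hours at 37 deg C and detected by homogeneous HTRF competition immunoassay.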
VDR inhibitor: blocks the human vitamin D receptor. P11473. VDR-SRC2-3 peptide fluorescence polarization, 2 h. Potency, µM, for inactives: max response, negative = inhibition, actives largely listed as inhibitors. 400,000 tested, 0.93% active. AID 504847; also: potency is read from the fitted curve at half-maximal effect; % is scaled to controls: 0 for no effect and ±100 for the full control effect
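Measured by FP: displacement of SRC2-3 coactivator peptide from VDR by library compounds, following a two-hour ambient incubation.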
uPA surface inh: blocks generation of uPA at the cell surface | Potency, µM (highest dose often 38.3 µM), without a hit: at the highest dose activity change, negative = inhibition, most hits filed as inhibitors | 330,000 tested, 0.31% active | cell surface uPA generation assay, qHTS | AID 540303; active = well fitted inhibition curve with a large enough effect; inconclusive = small, poorly fitted or top-dose-only effect; inactive = no such curve, though single readings can be large or run the other way; tested in mouse RAW 264.7 cells; also: potency is read from the fitted curve at half-maximal effect; % is scaled to controls: 0 for no effect and ±100 for the full control effect; nearly all actives have a fitted effect of over 55% in size
PTAP TSG101 blk: blocks PTAP/TSG101 interaction to inhibit HIV-1 budding; Fluorescence polarization, FITC-PTAP peptide / Tsg101 binding; Q99816; AID 493005; Potency, µM (titrated, usually from 115 µM), for inactives: top-dose activity change, negative = inhibition, most hits filed as inhibitors; 340,000 tested, under 10 active; active = well fitted inhibition curve with a large enough effect in the main read-out, with a control signal flat, not every such curve was filed as active; inconclusive = small, poorly fitted or top-dose-only effect, or effect the other way, or a change in a side signal; inactive = no such curve, though single readings can be large or run the other way; also: potency is read from the fitted curve at half-maximal effect; % of control where 0% means no effect
Target sequence (Q99816 whole entry, looked up): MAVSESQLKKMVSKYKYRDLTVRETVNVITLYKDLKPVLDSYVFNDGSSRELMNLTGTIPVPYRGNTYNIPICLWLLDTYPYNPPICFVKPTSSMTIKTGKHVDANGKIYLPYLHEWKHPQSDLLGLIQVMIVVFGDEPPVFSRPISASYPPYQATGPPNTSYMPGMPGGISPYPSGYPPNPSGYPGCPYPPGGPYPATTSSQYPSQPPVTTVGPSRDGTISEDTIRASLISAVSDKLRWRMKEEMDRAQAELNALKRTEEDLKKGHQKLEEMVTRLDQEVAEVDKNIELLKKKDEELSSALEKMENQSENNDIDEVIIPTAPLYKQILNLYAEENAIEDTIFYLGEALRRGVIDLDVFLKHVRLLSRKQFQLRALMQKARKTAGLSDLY
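Steps: Tsg101 binding domain dispensed (10 uM final), compounds pinned in DMSO, FITC-labeled PTAP-motif peptide added (50 nM final); after 20 min binding at room temperature, polarization measured.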
PLK1 PBD inh: blocks phosphopeptide binding to human PLK1 polo-box domain; 360,000 tested, 2.8% active; Plk1 PBD binding of FITC phosphopeptide, fluorescence polarization; AID 720504; P53350; Potency, µM, without a hit: max response, negative = inhibition, most hits filed as inhibitors; also: potency is read from the fitted curve at half-maximal effect; series mostly up to about 57 µM; % is scaled to controls: 0 for no effect and ±100 for the full control effect; nearly all actives have a fitted effect of over 65% in size
The depositor's hits bear a star; ? = inconclusive; nt = no result given. Unless noted, calls follow the shape of the dose curve; as a rule, active = well fitted curve in the direction sought with a large enough effect; inconclusive = small, poorly fitted or top-dose-only effect, or another doubt; inactive = no such curve, though single readings can be large; an effect the other way counts as inactive or inconclusive.

SMILES | TSHR antag | VDR inhibitor | uPA surface inh | PTAP TSG101 blk | PLK1 PBD inh
COCCNC(=O)c1ccccc1N(Cc1ccccc1)S(=O)(=O)c1ccc(C)cc1 | 1.6 | -28.0% | -3.0% | -6.0% | 26.7µM*
Nc1[nH]c(C(=O)c2ccccc2)c(-c2ccccc2C(F)(F)F)c1C(=O)c1cccs1 | nt | nt | nt | nt | -12.6%
N/C(=N\NC(=O)c1cccs1)c1cc2cc(Cl)ccc2oc1=O | -1.6 | -30.0% | -2.0% | 0.8% | 23.8µM*
O=C(Nc1ccc2snnc2c1)Nc1cccc2ccccc12 | -24.3 | -10.7% | 1.8% | 0.7% | 29.9µM*
Cc1cc2nc3c(=O)n(C)c(=O)n(C)c3nc2cc1N=CN(C)C | nt | 14.4% | nt | nt | nt
O=C(O)c1sccc1SCc1ccc(Cl)c(Cl)c1 | 2.4 | -11.5% | 0.3% | -7.3% | -18.2%
CC(C)OC(=O)C(C(=O)C(F)(F)F)c1cc(NS(=O)(=O)c2ccc3c4c(cccc24)C(=O)N3)ccc1O (centres undefined) | nt | -10.9% | nt | nt | nt
Cc1ccc(NC(=O)CCC(=O)NNS(=O)(=O)c2ccccc2)c(C)c1 | -7.5 | -11.0% | 3.5% | -2.4% | 6.7µM*
CC(C)Cc1cc(C(=O)Nc2sc3c(c2C#N)CCCC3)no1 | 8.3 | -21.8% | -8.5% | 1.2% | ?
CCn1cc(/C=C(\NC(=O)c2cc(OC)c(OC)c(OC)c2)C(=O)N2CCOCC2)c2ccccc21 | nt | nt | nt | nt | 6.8%
CCN(CC)C(=O)[C@H]1C[C@H](CC(=O)NC(C)(C)C)C(=O)N2CCc3c([nH]c4cc(-c5ccco5)ccc34)[C@]12C | 17.3 | 5.9% | 22.0% | 5.0% | -7.5%
COc1cc(/C=N/NC(=O)Cc2ccc(Br)cc2)cc(OC)c1O | 15.5 | 6.9% | -2.5% | -1.4% | -9.7%
CCCCC[C@H](O)/C=C/C1C(=O)C=C[C@H]1C/C=C\CCCC(=O)OC (some centres undefined) | nt | 25.1µM* | ? | -6.6% | -16.2%
COc1cccc2sc3ccc(C#CC4(O)CCCCC4)cc3c(=O)c12 | 11.2 | -5.2% | ? | -4.1% | -11.3%
COc1ccc(Cl)cc1C(=O)NNC(=O)C1COc2ccccc2O1 (centres undefined) | 1.4 | -21.6% | -0.2% | -0.4% | 23.8µM*
O=S(c1cc(Cl)cc(Cl)c1O)c1cc(Cl)cc(Cl)c1O | nt | 39.8µM* | nt | nt | ?
O=S(=O)(c1ccc(Cl)cc1)N1CCSC1c1ccco1 (centres undefined) | -6.1 | -10.1% | 1.9% | -2.3% | -9.6%
C[C@@H]1CN([C@@H](C)CO)C(=O)CCCn2nncc2CO[C@H]1CN(C)C(=O)c1ccccc1 | nt | nt | nt | nt | -20.9%
COC(=O)[C@H]1O[C@@H](c2cc(OC)c(C)c(OC)c2OCc2ccccc2)[C@H](C)[C@@H]2O[C@]12C | nt | 0.1% | nt | nt | nt
COc1ccccc1-c1sc2ccccc2c1-c1cnc(N2CCOCC2)nc1 | nt | nt | nt | nt | -7.6%
CC1CCCC(=C\c2ccccc2)/C1=N/O (centres undefined) | 2.5 | ? | 2.0% | 0.0% | 26.7µM*
Cc1ccccc1-c1nnc(SCC(=O)NC2CCCCC2)o1 | -8.3 | 6.8% | 3.0% | 0.8% | -3.2%
COc1ccc(N/C=C/C(=O)c2ccccc2)cc1 | -11.3 | 5.5% | 10µM* | -6.1% | -16.6%
COCC(=O)Nc1cc(C)cn(Cc2c(F)cccc2Cl)c1=O | -27.5 | ? | 3.6% | 0.5% | 3.36µM*
O=C(c1cccc(F)c1)N1CCC2(CCCN(c3cccc(-c4ccccc4)c3)C2)CC1 | nt | -13.9% | nt | nt | nt
SMILES | TSHR antag | VDR inhibitor | uPA surface inh | PTAP TSG101 blk | PLK1 PBD inh
CN(C)C(=O)c1cc(C(=O)c2ccc(F)cc2C(F)(F)F)c[nH]1 | -7.4 | -4.1% | -4.1% | -4.7% | -6.1%
O=C(NCc1ccco1)c1sc(=S)n2c1[nH]c(=O)c1ccccc12 | ? | ? | nt | -11.4% | 26.7µM*
O=C(Oc1ccccc1)N1CCC[C@@]2(CCN(c3ccccc3)C2)C1 | nt | 35.5µM* | nt | nt | nt
CC1(C)CC(=O)C2=C(C1)NC(Nc1nc3ccccc3o1)=NC21CCCC1 | 20.2 | -27.2% | nt | -3.0% | 26.7µM*
COc1ccc(-c2cn(-c3ccc(C)c(Cl)c3)c(=S)[nH]2)cc1OC | -6.6 | 21.9% | 3.9% | -8.2% | 26.7µM*
O=C1CCSc2ccc(Cl)cc2N1Cc1ccccc1 | -4.9 | -8.2% | -2.7% | -3.8% | -1.2%
CN(C1CCCCC1)S(=O)(=O)c1ccc(=S)[nH]c1 | -1.0 | 50.1µM* | 1.8% | 0.0% | 21.2µM*
C/C(=N\O)C(=O)NCc1ccccn1 | 7.6 | -13.0% | -8.8% | -2.8% | 1.1%
CC(C)CN1C(=O)NC(NS(=O)(=O)c2ccc(N)cc2)(C(F)(F)F)C1=O (centres undefined) | 22.2 | -2.8% | 5.4% | -4.6% | 21.2µM*
CCOC(=O)/C(C#N)=C1\CC2CCC1(C)C2(C)C (centres undefined) | -3.5 | 79.4µM* | -6.9% | 0.4% | 5.97µM*
COc1cccc(-c2nccc(N(C)Cc3ccco3)n2)c1 | nt | 35.5µM* | nt | nt | nt
CSc1ccc(CCNC(=O)Cn2ccc3cc(S(=O)(=O)N4CCCCCC4)ccc32)cc1 | nt | 7.6% | nt | nt | nt
O=[N+]([O-])c1cc([N+](=O)[O-])c(Oc2ccc(F)cc2)cc1NN1CCCCC1 | -4.4 | -4.3% | -1.2% | 0.7% | -3.4%
CCOC(=O)c1c(C)oc2nc(C)nc(NCCCN3CCN(c4ccc(F)cc4)CC3)c12 | nt | 11.9% | nt | nt | nt
O=C(NCCCc1ccccn1)C1CCC(=O)N(Cc2cccc(F)c2)C1 (centres undefined) | 2.0 | -1.9% | 7.8% | -1.3% | -12.9%
CCC(CC)C(=O)Nc1cccc(/C(C)=N/NC(=O)c2ccccc2Cl)c1 | -5.8 | 8.4% | -10.4% | -0.9% | 26.7µM*
Cc1cc(C)c(NS(=O)(=O)c2ccc(-c3cnc(C4CC4)o3)cc2)c(C)c1 | nt | 2.3% | nt | nt | nt
CNCc1cn2cc(Cl)ccc2n1 | -8.2 | -19.9% | -5.7% | -2.8% | 26.7µM*
CC1(C)CC(=O)C(Sc2ccccc2[N+](=O)[O-])=C(O)C1 | 4.7 | -14.1% | 7.7% | -2.5% | 10.6µM*
N#Cc1ccccc1NC(=S)NC(=O)c1cccs1 | 5.3 | -20.0% | -13.1% | -4.7% | 8.44µM*
C[C@@H](NC(=O)[C@@H]1Cc2ccccc2CN1)C(=O)NC1CCCCC1 | -133.8* | 5.0% | -1.0% | 0.5% | -9.0%
CCOC(=O)c1c(NC(=O)/C=C/C(=O)O)sc(C)c1-c1ccc(C)c(C)c1 | ? | ? | ? | -2.0% | ?
O=C(/C=C/c1ccc(O)c(O)c1)OCCc1ccccc1 | -29.1 | -6.7% | 0.891µM* | -0.6% | 2.9%
FC(F)(F)c1ccccc1-c1cncnc1-n1ccnc1 | nt | -4.3% | nt | nt | nt
O=c1ccsn1Cc1ccccc1 | -7.0 | ? | -8.0% | -11.3% | 2.99µM*
O=C1C(=C2CCCCC2)SC(=S)N1Cc1ccco1 | 0.2 | ? | -7.4% | -1.3% | 21.2µM*
CC(C)OCCCNC(=O)CCCn1c(SCC(=O)c2ccc(F)cc2)nc2c(sc3ccccc32)c1=O | nt | 10.8% | nt | nt | nt
